Values joined by “and” are separate entries in the source; they are usually repeats but may differ in a detail not shown here. Identical values can stand only once. Inconclusive results are not listed. Active and inactive are the calls of the source. The call rests on the fitted dose curve; in most records, active means well fitted cell-killing curve with a large enough effect in the repeat runs; inconclusive means weak or mixed curves, or effect the other way; inactive means flat fitted curve, though single readings scatter.

The text below walks through data of PubChem BioAssay (Tox21).
On the % scale 0 is the no-effect control and ±100 the full control effect; potency means the concentration at half of the fitted maximal effect.

The nature of this test: Caspase-3/7 induction in HepG2 cells by small molecules, qHTS cell viability counter screen (AID 1346981). Further: nearly all actives have a fitted effect of over 30% in size. As to conditions: CellTiter-Fluor fluorescence, 17 h; series mostly up to 92.4 µM; activity change, negative = cytotoxicity: at the top concentration. The text has this: U.S. Tox21 Program National Center for Advancing Translational Sciences [NCATS] NIH Chemical Genomics Center [NCGC] U.S. Environmental Protection Agency [EPA] National Institutes of Environmental Health Sciences [NIEHS] National Toxicology Program [NTP] U.S. Food and Drug Administration [FDA] Tox21 Assay Overview: Apoptosis is a process of programmed cell death and plays a central role in the development of multicellular organisms. It is a highly regulated process and induces cell death by activating caspases, which are the members of cysteine aspartic acid-specific protease (caspase) family. Caspases involved in apoptosis are classified by their mechanism of action as initiator caspases (caspase-2, -8, -9 and -10) and executioner caspases (caspase-3, -6, and -7). Inhibition of apoptosis results in number of cancers, autoimmune diseases, inflammatory diseases and viral infection. To identify small molecule compounds that induce apoptosis, a homogeneous, luminescent Caspase-Glo 3/7 assay was used. Wild type HepG2 cells were used to screen Tox21 libraries for identifying caspase-3/7 activity inducers. Also cytotoxicity of the compounds was tested in parallel by measuring the cell viability using CellTiter-Fluor assay system in the same wells.
Tox21 Assay Protocol Summary: HepG2 cells were dispensed at 2,000 per well in 5uL of culture medium into white solid bottom 1536-well plates (Corning Life Sciences, Corning, NY) using a Multidrop Combi (Thermo Scientific, Waltham, MA) dispenser. The assay plates were incubated at 37 C and 5% CO2 for 5hr, and then 23nL of compounds dissolved in DMSO and positive control were transferred using a Pintool station ([…], San Diego, CA). The assay plates were incubated at 37C and 5% CO2 for 17hr. For cytotoxicity read, after 16hr incubation at 37C, 1uL CellTiter-Fluor reagent (Promega Corporation, Madison, WI) was added to each well of the assay plates using Flying Reagent Dispenser (FRD, Aurora Discovery, San Diego, CA). After 1hr incubation at 37C and 5% CO2, the fluorescence signal was quantified using a ViewLux plate reader (PerkinElmer, Shelton, CT).
On the technique in general: Quantitative high-throughput screening tests each substance at several concentrations.
In the case of `c1ccc(OCC2CO2)cc1` (stereo not given), the “activity change, negative = cytotoxicity” value is 9.47% (inactive).
The same measure, in the same setting: in the case of `N#CNC#N` it was -4.21% (inactive).
In the case of `Clc1ccc(C(c2ccc(Cl)cc2)C(Cl)(Cl)Cl)cc1`, the Potency result is “inactive”.
The same measure, in the same setting: the result for `Nc1c(Oc2ccccc2)cc(O)c2c1C(=O)c1ccccc1C2=O` reads 18.8 µM (active).
`C[C@]12Cc3nonc3C[C@@H]1CC[C@@H]1[C@@H]2CC[C@@]2(C)[C@H]1CC[C@]2(C)O`: the “activity change, negative = cytotoxicity” value was -0.774% [at 42.5 µM] (inactive).
Take `CC(=O)O[C@H]1CC[C@@]2(C)C(=CC[C@@H]3[C@@H]2CC[C@]2(C)C(=O)CC[C@@H]32)C1`: the “activity change, negative = cytotoxicity” value is 0.253% (inactive).
In the case of `c1cc[c]([Sb]([c]2ccccc2)[c]2ccccc2)cc1`, the “activity change, negative = cytotoxicity” value is -4.05% (inactive).
The same measure, in the same setting: in the case of `N#C/C=C/c1ccccc1` it was -13.1% (inactive); in that of `CCN(CC)c1c([N+](=O)[O-])cc(C(F)(F)F)c(N)c1[N+](=O)[O-]`, -14.9% (inactive); in that of `CCOC(=O)c1ccccc1S(=O)(=O)NC(=O)Nc1nc(Cl)cc(OC)n1`, 0.2% (inactive).
As to `CCOC(=O)C1(c2ccccc2)CCN(CCC(C#N)(c2ccccc2)c2ccccc2)CC1`, the “activity change, negative = cytotoxicity” value is -6.86% [at 42.5 µM] (inactive).
On the same count and under the same terms, the result for `CNC(C)Cc1ccc2c(c1)OCO2` (stereo not given) reads 0.668% (inactive); that for `C[As+](C)(C)CC(=O)[O-]`, 0.382% (inactive).
Take `CC(Cc1ccc(C(C)(C)C)cc1)CN1C[C@@H](C)O[C@@H](C)C1` (stereo not given in full): the “activity change, negative = cytotoxicity” value is 5.87% (inactive).
Turning to `CC[C@H](C)[C@H]1O[C@]2(C=C[C@@H]1C)C[C@@H]1C[C@@H](C/C=C(\C)[C@@H](O[C@H]3C[C@H](OC)[C@@H](O[C@H]4C[C@H](OC)[C@@H](O)[C@H](C)O4)[C@H](C)O3)[C@@H](C)/C=C/C=C3\CO[C@@H]4[C@H](O)C(C)=C[C@@H](C(=O)O1)[C@]34O)O2`, the Potency is 25.6 µM (active).
In the case of `CSCCCN=C=S`, the “activity change, negative = cytotoxicity” value was -0.599% (inactive).
Take `CCCCCCCCCCCCCCCCCCn1cc[n+](C)c1`: the Potency was 68.2 µM (active).
Still for that read-out and setting: in the case of `CCc1cc(C)cc(CC)c1-c1c(OC(=O)C(C)(C)C)n2n(c1=O)CCOCC2` it was 30.6 µM (active).
Regarding `COP(=S)(OC)Oc1cc(Cl)c(Br)cc1Cl`, the “activity change, negative = cytotoxicity” value was -12.6% (inactive).
The same measure, in the same setting: in the case of `CC(C)CCCCCCCOP(=O)(Oc1ccccc1)Oc1ccccc1` it was -1.34% (inactive); in that of `CCCCCCCCCCCCCCC(Br)C(=O)O` (stereo not given), 1.05% (inactive).
With `O=C(O)C1C2CCC(O2)C1C(=O)O` (stereo not given), the Potency result was “inactive”.
Turning to `CCc1ccccc1C`, the “activity change, negative = cytotoxicity” value is -9.32% (inactive).
Turning to `CN(C)CCc1c[nH]c2cccc(O)c12`, the “activity change, negative = cytotoxicity” value was -4.7% (inactive).
For `COC[C@H](C)N(C(=O)CCl)c1c(C)csc1C`, the “activity change, negative = cytotoxicity” value was 0.752% (inactive).
For `CCC(C)(C)C(=O)OC1=C(c2ccc(Cl)cc2Cl)C(=O)OC12CCCCC2`, the “activity change, negative = cytotoxicity” value was 2.29% (inactive).
Turning to `CCC(C)c1cc(C(C)(C)C)cc(-n2nc3ccccc3n2)c1O` (stereo not given), the “activity change, negative = cytotoxicity” value was -0.797% [at 42.5 µM] (inactive).
Regarding `O=c1ssc(Cl)c1Cl`, the “activity change, negative = cytotoxicity” value is -5.76% (inactive).
Same read-out and setting: in the case of `Oc1ccccc1Br` it was -1.69% (inactive).
With `OC(Cc1ccccc1Cl)(Cn1cncn1)C1(Cl)CC1` (stereo not given), the “activity change, negative = cytotoxicity” value is -1.5% (inactive).
In the case of `C=COCCCl`, the “activity change, negative = cytotoxicity” value is 5.36% (inactive).
Same read-out and setting: the result for `BrCBr` reads 2.31% (inactive); that for `Oc1ccc2ccc3cccc4ccc1c2c34`, -4.92% (inactive).
With `COS(=O)(=O)c1ccc(C)cc1`, the “activity change, negative = cytotoxicity” value was -4.66% (inactive).
Take `Cc1cc(N=Nc2ccccc2C)ccc1N`: the Potency was 3.86 µM (active) and 686 nM (active).
On the same count and under the same terms, in the case of `Clc1ccc(C(c2ccccc2Cl)C(Cl)(Cl)Cl)cc1` (stereo not given) it was “inactive”.
On to `N#Cc1ccccc1Cl`, for which the “activity change, negative = cytotoxicity” value was 0.107% (inactive).
With `CC(C)OC(=O)C(O)(c1ccc(Cl)cc1)c1ccc(Cl)cc1`, the “activity change, negative = cytotoxicity” value was -4.39% (inactive).
In the case of `CCN`, the “activity change, negative = cytotoxicity” value is 9.5% (inactive).
On to `Oc1ccc(C2(c3ccc(O)cc3)CCCCC2)cc1`, for which the Potency is 51.6 µM (active).
